CYP2C9 act: activators of human CYP2C9. P11712. recombinant CYP2C9, luciferin-H conversion, luminescence; active compounds read high; factor 1 = untreated enzyme, 0 = blocked. activation factor at 5 µM. 96,000 tested, 1.4% active. AID 1024;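 active means activation factor of 2 or more for CYP2C9 at a 5 µM dose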;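 further: 0 = sulfaphenazole-blocked wells and 1 = vehicle-only wells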
Target sequence (P11712 whole entry, looked up): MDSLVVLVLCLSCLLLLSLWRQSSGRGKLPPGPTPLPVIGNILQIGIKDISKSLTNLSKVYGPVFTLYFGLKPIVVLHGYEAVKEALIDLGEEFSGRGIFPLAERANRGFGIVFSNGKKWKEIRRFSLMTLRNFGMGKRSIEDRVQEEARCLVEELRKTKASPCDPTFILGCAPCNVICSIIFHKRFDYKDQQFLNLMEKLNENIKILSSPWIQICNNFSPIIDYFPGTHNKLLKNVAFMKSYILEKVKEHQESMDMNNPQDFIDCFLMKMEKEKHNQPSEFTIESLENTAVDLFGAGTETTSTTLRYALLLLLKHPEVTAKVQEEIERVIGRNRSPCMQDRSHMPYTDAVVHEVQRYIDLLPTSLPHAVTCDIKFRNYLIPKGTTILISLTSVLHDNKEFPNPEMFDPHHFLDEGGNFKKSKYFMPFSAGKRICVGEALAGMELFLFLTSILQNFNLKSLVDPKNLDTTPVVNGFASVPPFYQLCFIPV
CYP2C9 inhib: inhibitors of human CYP2C9; inhibition, % at 5 µM; AID 777; 96,000 tested, 20% active; CYP2C9 Supersomes, luciferin-H conversion, luminescence; P11712;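 active means blocking of liver enzyme CYP2C9 beyond about 50% at 5 µM, limit read from the data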
CYP2C19 inhib: blocks human cytochrome P450 2C19; 96,000 tested, 21% active; AID 778; CYP2C19 Supersomes, luciferin-H EGE luminescence, 30 min; inhibition, % at 5 µM;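 active means CYP2C19 inhibition above a set limit at 5 µM in the primary screen, cut at about 50% in these data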;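 further: plate controls were negative control wells for no effect and 2.5 mM tranylcypromine positive control for full effect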
PLAP activator: activates human placental alkaline phosphatase. 96,000 tested, 1.2% active. activation fold at 20 µM. purified PLAP enzyme, luminescent substrate read-out; active compounds read high. P05187. AID 696; in the data active means activation fold above about 2
CYP2C19 activ: activators of human cytochrome P450 2C19; P33261; recombinant CYP2C19, luciferin-H EGE luminescence; active compounds read high; 0 = fully inhibited enzyme, 1 = untreated enzyme; activation factor at 5 µM; 96,000 tested, under 10 active; AID 1025;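 active means activation factor of at least 2 at 5 µM in the primary screen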;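 further: 0 = wells with 2.5 mM tranylcypromine and 1 = vehicle-only wells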
The depositor's hits bear a star. This is a sample that favours compounds with a hit; in the whole collection about 31% have one here.

What do the screens show for `C=CCn1c(SCC(O)Cn2c3ccccc3c3ccccc32)nnc1-c1ccco1` (stereo not given)?
CYP2C9 act: 0.1; CYP2C9 inhib: 90*; CYP2C19 inhib: 98*; PLAP activator: 0.9; CYP2C19 activ: 0

What do the screens show for `CSc1cccc(NC(=O)COc2cccc3ccccc23)c1`?
CYP2C9 act: 2.2*; CYP2C9 inhib: -121; CYP2C19 inhib: 30; PLAP activator: 1; CYP2C19 activ: 0.7

What do the screens show for `COc1ccc2nc(Nc3ccc4c(c3)OCO4)sc2c1`?
CYP2C9 act: 0.8; CYP2C9 inhib: 21; CYP2C19 inhib: 65*; PLAP activator: 0.9; CYP2C19 activ: 0.3

How did Cc1ccc(CSc2nnc(-c3ccccc3N)c(=O)[nH]2)cc1 do in these assays?
CYP2C9 act: 0.1; CYP2C9 inhib: 92*; CYP2C19 inhib: 15; PLAP activator: 1.3; CYP2C19 activ: 0.8

What do the screens show for `C=CCn1c(-c2ccc(Cl)cc2)c[nH]c1=S`?
CYP2C9 act: 0.6; CYP2C9 inhib: 42; CYP2C19 inhib: 66*; PLAP activator: 0.8; CYP2C19 activ: 0.3

Results for CCn1c(SCc2ccc(OC)cc2)nnc1-c1ccncc1 ?
CYP2C9 act: 0.9; CYP2C9 inhib: 12; CYP2C19 inhib: 92*; PLAP activator: 1; CYP2C19 activ: 0.1

Results for Nc1nc(CSc2nnnn2-c2ccc(Cl)cc2)nc(N2CCOCC2)n1 ?
CYP2C9 act: 1; CYP2C9 inhib: 2; CYP2C19 inhib: -1; PLAP activator: 1; CYP2C19 activ: 1

What do the screens show for `COc1ccc(C(C)(C)C)cc1NC(=O)c1cncc(Br)c1`?
CYP2C9 act: 0.7; CYP2C9 inhib: 28; CYP2C19 inhib: 19; PLAP activator: 1; CYP2C19 activ: 0.8

Results for COc1ccc(OC)c(C(=O)C2COC(=O)C2)c1 (stereo not given) ?
CYP2C9 act: 1.3; CYP2C9 inhib: -33; CYP2C19 inhib: 2; PLAP activator: 1.1; CYP2C19 activ: 1

Results for COc1ccc(-c2cc(-c3cc(F)ccc3O)[nH]n2)cc1OC ?
CYP2C9 act: 1.1; CYP2C9 inhib: -7; CYP2C19 inhib: -10; PLAP activator: 1.2; CYP2C19 activ: 1.1

What do the screens show for `COc1ccc(CN2CC(C(=O)NCCc3ccc(C)cc3)CC2=O)cc1` (stereo not given)?
CYP2C9 act: 0.7; CYP2C9 inhib: 32; CYP2C19 inhib: 39; PLAP activator: 1.1; CYP2C19 activ: 0.6

How did COc1ccccc1C(=O)NC(C)C(c1cccs1)N1CCOCC1 (stereo not given) do in these assays?
CYP2C9 act: 0.8; CYP2C9 inhib: 24; CYP2C19 inhib: 51*; PLAP activator: 0.8; CYP2C19 activ: 0.5

Results for COc1ccc(/C(=N\O)c2ncc(C(F)(F)F)cc2Cl)cc1 ?
CYP2C9 act: 0.9; CYP2C9 inhib: 14; CYP2C19 inhib: 79*; PLAP activator: 0.8; CYP2C19 activ: 0.2

How did COc1ccc(NS(=O)(=O)c2cccs2)c(OC)c1 do in these assays?
CYP2C9 act: 1.7; CYP2C9 inhib: -68; CYP2C19 inhib: 55*; PLAP activator: 1; CYP2C19 activ: 0.5

Results for COC(=O)c1ccccc1NC(=O)c1noc2c1CC(C(C)(C)C)CC2 (stereo not given) ?
CYP2C9 act: 0.8; CYP2C9 inhib: 19; CYP2C19 inhib: 6; PLAP activator: 0.9; CYP2C19 activ: 0.9

Results for Cc1ccccc1C(=O)Nc1nnc(-c2ccc(F)cc2)o1 ?
CYP2C9 act: 0.9; CYP2C9 inhib: 13; CYP2C19 inhib: -3; PLAP activator: 1; CYP2C19 activ: 1

How did Cc1ccc(-c2nc(-c3ccccc3)no2)cc1 do in these assays?
CYP2C9 act: 0.6; CYP2C9 inhib: 44; CYP2C19 inhib: 66*; PLAP activator: 0.8; CYP2C19 activ: 0.3

How did COc1ccc(NC(=O)C(NC(C)=O)C(=O)NCc2ccccc2OC)cc1 (stereo not given) do in these assays?
CYP2C9 act: 0.8; CYP2C9 inhib: 23; CYP2C19 inhib: 15; PLAP activator: 1; CYP2C19 activ: 0.8

What do the screens show for `Cc1ccccc1Oc1ccc(Oc2ccccc2C)nn1`?
CYP2C9 act: 1.6; CYP2C9 inhib: -61; CYP2C19 inhib: 26; PLAP activator: 0.9; CYP2C19 activ: 0.7

How did O=C1c2ccccc2CN1CCNS(=O)(=O)c1ccc(Cl)cc1 do in these assays?
CYP2C9 act: 1; CYP2C9 inhib: -3; CYP2C19 inhib: 40; PLAP activator: 0.8; CYP2C19 activ: 0.6

How did CCCCOc1nc2ccccc2nc1C(C#N)C(=O)NC1CCCCC1 (stereo not given) do in these assays?
CYP2C9 act: 0.5; CYP2C9 inhib: 50; CYP2C19 inhib: 12; PLAP activator: 1.4; CYP2C19 activ: 0.9

How did Cc1nc2ccc(NC(=O)c3ccc(F)c(S(=O)(=O)N4CCOCC4)c3)cc2s1 do in these assays?
CYP2C9 act: 0.7; CYP2C9 inhib: 27; CYP2C19 inhib: 18; PLAP activator: 0.9; CYP2C19 activ: 0.8

What do the screens show for `CCOC(=O)C1CCN(c2c(NCc3ccc(C(=O)NC(C)CC)cc3)c(=O)c2=O)CC1` (stereo not given)?
CYP2C9 act: 0.4; CYP2C9 inhib: 59*; CYP2C19 inhib: 12; PLAP activator: 1.2; CYP2C19 activ: 0.9

How did CCc1ccc(OCc2nnc(SCCN3CCOCC3)n2C)cc1 do in these assays?
CYP2C9 act: 0.9; CYP2C9 inhib: 6; CYP2C19 inhib: -4; PLAP activator: 1.7; CYP2C19 activ: 1

Results for FC(F)(F)Oc1ccc(Nc2nc3ccccc3o2)cc1 ?
CYP2C9 act: 0.2; CYP2C9 inhib: 76*; CYP2C19 inhib: 4; PLAP activator: 0.9; CYP2C19 activ: 1

Results for Cc1ccc(S(=O)(=O)NC2CCC(C(=O)O)CC2)cc1 (stereo not given) ?
CYP2C9 act: 0.8; CYP2C9 inhib: 18; CYP2C19 inhib: 33; PLAP activator: 1.1; CYP2C19 activ: 0.7

What do the screens show for `O=C(N/C=C/c1ccc(Cl)cc1)NCc1ccc(Cl)cc1`?
CYP2C9 act: 0.8; CYP2C9 inhib: 21; CYP2C19 inhib: 42; PLAP activator: 0.9; CYP2C19 activ: 0.6

What do the screens show for `O=C1c2ccccc2C(=O)N1CCCCSc1nnc2c(Cl)cc(Cl)cn12`?
CYP2C9 act: 0.8; CYP2C9 inhib: 17; CYP2C19 inhib: 49; PLAP activator: 1.2; CYP2C19 activ: 0.5

What do the screens show for `FC(F)(F)c1cc(-c2ccco2)nc(NCc2ccccc2)n1`?
CYP2C9 act: 0.6; CYP2C9 inhib: 36; CYP2C19 inhib: 14; PLAP activator: 1.2; CYP2C19 activ: 0.9

What do the screens show for `O=C1c2ccccc2-c2onc3c(Oc4ccccc4)cc(O)c1c23`?
CYP2C9 act: 0.3; CYP2C9 inhib: 68*; CYP2C19 inhib: 6; PLAP activator: 1.1; CYP2C19 activ: 0.9

Results for O=C(/C=C/c1cccs1)c1ccc(NC(=O)c2cccc(Br)c2)cc1 ?
CYP2C9 act: 0.6; CYP2C9 inhib: 38; CYP2C19 inhib: 13; PLAP activator: 0.9; CYP2C19 activ: 0.9

What do the screens show for `CCCCNC1=C(Br)C(=O)CC(C)(C)C1`?
CYP2C9 act: 1; CYP2C9 inhib: 2; CYP2C19 inhib: 82*; PLAP activator: 0.8; CYP2C19 activ: 0.2

Results for O=C(/C=C/N1CCOCC1)c1cc2ccccc2o1 ?
CYP2C9 act: 0.2; CYP2C9 inhib: 77*; CYP2C19 inhib: 9; PLAP activator: 1; CYP2C19 activ: 0.9

Results for Cc1cc(C)nc(SCCc2ccncc2)n1 ?
CYP2C9 act: 0.6; CYP2C9 inhib: 40; CYP2C19 inhib: 73*; PLAP activator: 1; CYP2C19 activ: 0.3
